This passage reports composite z-score and z-score results from PubChem BioAssay.

Calls of active or inactive are those of the source.

The nature of test [1]: small molecules captured by biotinylated probe aFSTL3 – biochemical, small-molecule microarray, fluorescence 635/667, stem cell growth factor project, primary screen (AID 1064).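 Further: measures binding of the biotinylated anti-FSTL3 antibody to printed compounds.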 The following applies: higher = more signal.
Test [2] can be described thus: binders from COS7 lysate, DM2A8 probe, primary screen, torsin A project, cell lysate, small-molecule microarray, fluorescence 635/667 (AID 1065). The following applies: higher = more signal, COS7 lysate expressing mutant human TOR1A.
Test [3] is described as follows: small molecules captured by biotinylated probe aFGF2 – biochemical, small-molecule microarray, fluorescence 635/667, stem cell growth factor project, primary screen (AID 1067).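 Further: measures binding of biotinylated aFGF2 protein to printed compounds on slides; z-score merges feature fluorescence and signal-to-noise across triplicate slides.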 The following applies: higher = more signal.
Test [4] in a line: small molecules captured by biotinylated probe aFGF10 – biochemical, small-molecule microarray, fluorescence 635/667, stem cell growth factor project, primary screen (AID 1071).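 Further: score merges 667 nm spot intensity and signal to noise from triplicate slides.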 Conditions: higher = more signal.
Test [5] deals with Neurogenic locus notch homolog protein 2 (Homo sapiens) (UniProt Q04721). Kind of test: small molecules binding Notch2 protein – biochemical, small-molecule microarray, 635 nm fluorescence, stem cell growth factors, primary screen (AID 1073). Conditions: higher = more signal.
Sequence of Neurogenic locus notch homolog protein 2 (Homo sapiens) (Q04721 whole entry, looked up, canonical isoform): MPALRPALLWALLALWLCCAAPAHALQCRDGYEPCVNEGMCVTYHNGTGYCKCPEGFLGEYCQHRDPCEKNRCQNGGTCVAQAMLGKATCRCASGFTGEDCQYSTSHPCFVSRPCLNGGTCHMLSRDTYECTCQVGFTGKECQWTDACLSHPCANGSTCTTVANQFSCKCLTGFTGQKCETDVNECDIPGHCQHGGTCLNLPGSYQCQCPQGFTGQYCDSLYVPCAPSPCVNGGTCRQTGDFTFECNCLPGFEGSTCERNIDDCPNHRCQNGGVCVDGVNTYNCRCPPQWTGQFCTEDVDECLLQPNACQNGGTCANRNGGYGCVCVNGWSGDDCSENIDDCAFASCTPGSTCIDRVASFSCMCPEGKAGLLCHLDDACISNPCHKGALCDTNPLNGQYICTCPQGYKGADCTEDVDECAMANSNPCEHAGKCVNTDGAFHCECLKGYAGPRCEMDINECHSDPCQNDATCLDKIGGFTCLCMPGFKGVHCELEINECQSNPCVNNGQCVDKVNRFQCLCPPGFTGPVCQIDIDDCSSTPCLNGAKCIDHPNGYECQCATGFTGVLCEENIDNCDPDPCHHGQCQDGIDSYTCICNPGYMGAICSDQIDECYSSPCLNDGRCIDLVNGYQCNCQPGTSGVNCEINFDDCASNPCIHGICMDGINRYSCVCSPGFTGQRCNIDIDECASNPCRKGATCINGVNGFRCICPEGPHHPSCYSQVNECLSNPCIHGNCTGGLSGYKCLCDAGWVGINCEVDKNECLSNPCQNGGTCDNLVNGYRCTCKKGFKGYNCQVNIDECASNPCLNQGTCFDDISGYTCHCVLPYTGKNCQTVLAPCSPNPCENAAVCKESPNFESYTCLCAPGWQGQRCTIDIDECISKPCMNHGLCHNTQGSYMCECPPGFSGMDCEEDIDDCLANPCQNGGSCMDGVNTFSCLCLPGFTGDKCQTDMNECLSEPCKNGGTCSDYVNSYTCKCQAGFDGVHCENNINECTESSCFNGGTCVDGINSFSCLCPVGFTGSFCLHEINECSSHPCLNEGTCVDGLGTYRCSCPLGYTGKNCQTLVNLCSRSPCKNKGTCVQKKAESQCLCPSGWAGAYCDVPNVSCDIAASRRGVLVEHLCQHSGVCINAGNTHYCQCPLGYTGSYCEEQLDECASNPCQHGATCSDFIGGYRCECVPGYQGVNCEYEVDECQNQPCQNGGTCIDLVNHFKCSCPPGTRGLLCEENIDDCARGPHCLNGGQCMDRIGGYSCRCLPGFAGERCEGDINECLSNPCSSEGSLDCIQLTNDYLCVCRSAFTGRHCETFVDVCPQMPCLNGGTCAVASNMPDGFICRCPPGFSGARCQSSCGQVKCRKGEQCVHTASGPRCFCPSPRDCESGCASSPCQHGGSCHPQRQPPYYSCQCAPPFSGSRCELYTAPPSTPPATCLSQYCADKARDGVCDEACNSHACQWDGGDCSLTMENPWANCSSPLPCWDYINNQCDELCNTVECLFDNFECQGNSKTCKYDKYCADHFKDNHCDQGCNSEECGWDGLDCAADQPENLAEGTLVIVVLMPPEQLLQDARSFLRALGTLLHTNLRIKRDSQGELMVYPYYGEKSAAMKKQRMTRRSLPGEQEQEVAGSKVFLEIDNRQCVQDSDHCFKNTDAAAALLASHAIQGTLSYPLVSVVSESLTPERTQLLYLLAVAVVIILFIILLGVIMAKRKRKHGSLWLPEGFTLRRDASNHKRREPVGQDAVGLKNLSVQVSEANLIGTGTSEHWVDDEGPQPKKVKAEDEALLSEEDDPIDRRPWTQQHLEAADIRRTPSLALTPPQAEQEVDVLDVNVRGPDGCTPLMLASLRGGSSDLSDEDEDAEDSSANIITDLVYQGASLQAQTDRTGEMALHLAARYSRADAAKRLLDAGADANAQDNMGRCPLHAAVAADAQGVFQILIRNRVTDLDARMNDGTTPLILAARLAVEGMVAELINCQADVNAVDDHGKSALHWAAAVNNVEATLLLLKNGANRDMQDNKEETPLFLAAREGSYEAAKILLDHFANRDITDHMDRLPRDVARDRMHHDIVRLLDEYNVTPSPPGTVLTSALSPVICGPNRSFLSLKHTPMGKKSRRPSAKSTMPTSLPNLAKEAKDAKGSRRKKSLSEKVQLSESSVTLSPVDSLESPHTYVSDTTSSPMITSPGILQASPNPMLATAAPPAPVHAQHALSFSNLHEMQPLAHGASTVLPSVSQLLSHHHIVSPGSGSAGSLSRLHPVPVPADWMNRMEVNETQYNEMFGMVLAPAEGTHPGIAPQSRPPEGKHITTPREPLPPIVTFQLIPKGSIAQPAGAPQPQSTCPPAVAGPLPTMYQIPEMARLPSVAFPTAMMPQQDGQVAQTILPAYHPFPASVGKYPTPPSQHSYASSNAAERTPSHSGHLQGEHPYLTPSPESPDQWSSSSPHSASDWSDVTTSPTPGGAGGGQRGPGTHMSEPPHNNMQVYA
In test [6] the target is Pro-neuregulin-1, membrane-bound isoform (Homo sapiens) (UniProt Q02297). In words: small molecules binding neuregulin-1 protein – biochemical, small-molecule microarray, fluorescence 635/667, psychiatric disease protein project, primary screen (AID 1075).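 Further: score combines 667 nm spot fluorescence with signal to noise.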 Conditions: NRG1 binding, 635 nm fluorescence, higher = more signal.
Sequence of Pro-neuregulin-1, membrane-bound isoform (Homo sapiens) (Q02297 whole entry, looked up, the tested form may be a part, canonical isoform): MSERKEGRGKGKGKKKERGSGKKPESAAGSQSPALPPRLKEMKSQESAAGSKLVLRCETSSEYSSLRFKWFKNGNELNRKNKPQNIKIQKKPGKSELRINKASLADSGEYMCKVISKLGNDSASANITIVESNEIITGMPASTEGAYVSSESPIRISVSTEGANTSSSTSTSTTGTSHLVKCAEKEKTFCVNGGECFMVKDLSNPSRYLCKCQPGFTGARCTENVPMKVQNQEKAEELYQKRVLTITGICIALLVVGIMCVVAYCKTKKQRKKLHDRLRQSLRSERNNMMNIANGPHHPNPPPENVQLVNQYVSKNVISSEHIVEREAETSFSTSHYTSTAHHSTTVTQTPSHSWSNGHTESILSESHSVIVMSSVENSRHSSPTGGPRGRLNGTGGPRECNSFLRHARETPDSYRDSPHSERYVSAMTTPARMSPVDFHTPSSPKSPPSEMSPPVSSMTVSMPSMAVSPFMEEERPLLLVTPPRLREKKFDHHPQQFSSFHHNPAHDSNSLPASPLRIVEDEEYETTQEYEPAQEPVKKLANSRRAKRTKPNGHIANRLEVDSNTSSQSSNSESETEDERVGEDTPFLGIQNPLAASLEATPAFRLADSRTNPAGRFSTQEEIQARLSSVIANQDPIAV
The test system of test [7] is Neuregulin-1 EGF-like domain. Kind of test: small molecules binding NRG1 EGF domain – biochemical, small-molecule microarray, 635 nm fluorescence, primary screen (AID 1081).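 Further: binding of the protein to compounds printed on small-molecule microarray slides.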 The following applies: higher = more signal.
A short description of test [8]: FRG1 expression reporter modulators in myotubes – cell-based, C2C12 myotubes, firefly/Renilla luciferase, luminescence, FRG1 inhibition for FSHD, primary screen (AID 1084). Conditions: FRG1 promoter luciferase, higher = more signal, called active from +8 up or from −8 down.
A short description of test [9]: small molecules captured by biotinylated probe aFST – biochemical, small-molecule microarray, fluorescence 635/667, stem cell growth factor project, primary screen (AID 1086).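 Further: score merges 667 nm fluorescence with signal-to-noise of each printed compound spot.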 Conditions: higher = more signal.
Test [10] in a line: binders of probe aHhip on microarray, primary screen, stem cell growth factor project, biochemical, small-molecule microarray, fluorescence 635/667 (AID 1087).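 Further: score merges spot fluorescence at 667nm with spot signal to noise ratio.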 The following applies: higher = more signal.

Consider `C[C@H]1NC(=O)C([C@@H](C)OCc2ccccc2)NC(=O)[C@@]23C(=O)N[C@@H](Cc4ccccc4)C2[C@H](C)[C@@]2(C)O[C@H]2C3/C=C/CC/C=C/CNC1=O` (stereo not given in full), for which the composite z-score was -0.0367 in [1]; 0.245 in test [2]; 0.0304 in [3]; 0.263 in [4]; 0.258 in test [5]; -0.178 in test [6]. For the same compound, the composite z-score is -0.248 in test [7], 0.114 in [9] and 0.127 in [10]. Also, the z-score in test [8] is 0.428 (inactive).
Turning to `C=C(/C(=C/C[C@@H](OC(=O)c1ccncc1)c1ccccc1OCCO)c1cnc2ccccc2c1)C(C)C`, the composite z-score in [1] is -0.108; in test [2], 0.707; in test [3], 0.0401; in [4] it was 1.14; in test [5] it was 1.5; in test [6], 1.23. Further, the composite z-score in test [7] is 1.2; in test [9], -0.177; in test [10], 0.144. For the same compound, the z-score in test [8] was -3.75 (inactive).
Regarding `COC(=O)[C@]1(Cc2ccccc2N=[N+]=[N-])N=C(c2ccc(OCCCO)cc2)O[C@@H]1c1ccccc1`, the composite z-score in [1] was 1.3; in test [2], 0.517; in test [3], 0.0132; in test [4], -0.152; in [5], -0.0515; in [6] it was 0.358. Further, the composite z-score in test [7] is 0.929; in [9] it was 0.182; in test [10], 0.0291. In [8], the z-score is -0.237 (inactive).
With `N#Cc1ccc(NN2C(C(O)c3ccco3)C=CC3C(=O)N(c4ccccc4)C(=O)C32)cc1` (stereo not given), the composite z-score is 0.188 in test [1]; -0.0615 in test [2]; -0.0133 in [3]; 0.758 in test [4]; 0.54 in test [5]; 0.989 in [6]. In addition, the composite z-score is 0.754 in [7], 0.39 in [9] and -0.249 in [10]. Also, the z-score in test [8] was 0.768 (inactive).
Turning to `C/C=C/[C@@H](CCn1cc([C@H](O)c2ccccc2)nn1)[Si](C)(C)c1ccc(OC)cc1`, the composite z-score in test [1] was 0.683; in [2], 1.28; in test [3], -0.0462; in test [4], -0.135; in test [5] it was -1.5; in [6], 1.29. In addition, the composite z-score in test [7] was 0.96; in test [9] it was -1.12; in test [10] it was -0.236. Further, the z-score in [8] was -1.41 (inactive).
For the compound `C=CC[C@]1(C(=O)NCC(O)CO)N=C(c2ccc(OCCCO)cc2)O[C@H]1c1ccccc1N=[N+]=[N-]` (stereo not given in full), the composite z-score in [1] is 0.227; in test [2], -0.444; in [3], 0.0649; in [4], 0.154; in [5], 0.323; in test [6] it was 1.8. Besides, the composite z-score in test [7] is 1.11; in test [9] it was 0.375; in [10] it was 0.23. Moreover, in test [8], the z-score is 1.25 (inactive).
In the case of `COC(=O)C(CC#Cc1ccc2c(c1)[C@]1(C(=O)N2)[C@H](c2ccc(O)cc2)N2[C@H](c3ccccc3)[C@H](c3ccccc3)OC(=O)[C@H]2[C@@H]1C(N)=O)C(=O)OC`, the composite z-score is 0.659 in test [1]; -0.392 in [2]; -0.168 in test [3]; -1.89 in test [4]; -1.06 in test [5]; -0.605 in test [6]. Further, the composite z-score in test [7] was -0.777; in test [9], -0.611; in test [10], -0.245. In test [8], the z-score was -0.719 (inactive).
Take `[N-]=[N+]=NCc1ccccc1C[C@@]1(C(=O)NCCN2CCOCC2)N=C(c2ccc(OCCCO)cc2)O[C@@H]1c1ccccc1CN=[N+]=[N-]`: the composite z-score in test [1] was -0.166; in [2], 0.69; in test [3], 0.105; in test [4] it was 0.924; in test [5], 1.26; in [6], 1.27. Further, the composite z-score came out at 1.21 in [7], 1.59 in test [9] and 0.0053 in [10]. Also, the z-score in test [8] was -2.25 (inactive).
As to `COc1ccc(CCNC(=O)[C@@H]2c3ccccc3C(=O)N(Cc3ccccc3C(F)(F)F)[C@H]2c2ccc(CO)cc2)cc1`, the composite z-score was 0.114 in test [1]; 1.02 in [2]; 0.0292 in [3]; 0.0105 in [4]; -0.354 in test [5]; 1.2 in [6]. Moreover, the composite z-score in [7] was 0.472; in [9], -0.211; in test [10] it was -0.134. Besides, the z-score in test [8] is -0.646 (inactive).
For the compound `O=[N+]([O-])c1ccc(C[n+]2ccc(-c3ccc(CO)cc3)cc2)o1`, the composite z-score in test [1] is -0.217; in test [2], 0.239; in [3] it was -0.0266; in test [4], 0.165; in test [5], 1.29; in test [6] it was 1.52. For the same compound, the composite z-score in test [7] worked out at 0.373; in test [9] it was 0.273; in test [10], 0.0373. For the same compound, the z-score in test [8] was -0.721 (inactive).
Regarding `Cc1ccc(F)cc1S(=O)(=O)N[C@@H]1CCN(C(=O)c2ccc(OC(C)C)cc2)C1`, the composite z-score in [1] is -0.473; in test [2], -0.414; in test [3], -0.131; in test [4], 0.859; in test [5], 0.957; in [6], -0.129. Besides, the composite z-score in [7] was 0.602; in test [9], 0.475; in test [10], -0.258. The z-score in [8] was -3.78 (inactive).
As to `COc1ccc([Si](C)(C)[C@@H]2[C@@H](CCO)O[C@]3(C(=O)N(Cc4ccc(N5C(=O)c6ccccc6Oc6ccccc65)cc4)c4ccccc43)[C@H]2C)cc1`, the composite z-score is 0.197 in test [1]; -0.589 in test [2]; -0.106 in [3]; -0.124 in test [4]; -0.323 in [5]; 1.09 in [6]. Besides, the composite z-score was 0.736 in test [7], -0.0716 in [9] and -0.0324 in [10]. Also, the z-score in test [8] was -1.69 (inactive).
Take `CC(=O)NCCCC[C@@H]1NC(=O)[C@H]2C[C@@H](C(=O)NCCCCCN)[C@@H](c3cccc(OCCO)c3)N2C1=O`: the composite z-score in test [1] is -0.0485; in test [2], 0.107; in test [3] it was 0.0661; in [4], 0.792; in test [5], 0.831; in test [6], 1.09. Besides, the composite z-score came out at 0.581 in [7], 0.547 in test [9] and 0.758 in test [10]. Besides, the z-score in test [8] is -0.549 (inactive).
On to `C[N+](C)(C)CCCC[C@@H]1NC(=O)[C@@H]2C[C@H](C(=O)NCCCCCNC(=O)CS)[C@H](c3cccc(OCCO)c3)N2C1=O`, for which the composite z-score in test [1] is -0.129; in test [2] it was 0.5; in test [3] it was 0.0402; in [4] it was 0.294; in [5], 0.151; in [6], 0.634. Besides, the composite z-score in [7] is 1.21; in test [9] it was -0.0763; in test [10], 0.138. For the same compound, in test [8], the z-score is -0.669 (inactive).
